# Bioassay records (PubChem)
# In the library only some 3.1% were active in any assay of this set; here they are far more common.
# CF NFkB block – inhibitors of PAF-induced NF-kB signaling, primary screen, cell-based, GFP fluorescence, uHTS; KKLEB NF-kB-GFP reporter, GFP fluorescence overnight; inhibition, % at 5 µM; actives 0.86% (n = 360,000); AID 588850, 2011;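 active = at least 50% inhibition at 5 µM, scaled per plate between neutral and stimulator controls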;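 note: PAF is a Pseudomonas aeruginosa culture filtrate used as stimulus; plate controls were PAF-stimulated DMSO wells for no effect and unstimulated DMSO wells for full effect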
# Peg3 prom inh – Peg3 promoter-driven luciferase inhibitors, primary screen, cell-based, HeLa, luciferase luminescence; HeLa PEG-Prom luciferase reporter, overnight; inhibition, % at 20 µM; actives 1.7% (n = 360,000);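 active = inhibition of at least 50% at 20 µM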
# HIF-2a inh – HIF-2a reporter inhibitors, primary screen, luminescence, 786-0 RCC cells; 786-0 RCC cells HIF-2a reporter, luciferase luminescence, overnight; inhibition, % at 18.8 µM; actives 0.72% (n = 360,000);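 active = inhibition of the luminescence signal of 40% or more relative to plate controls, in a single-dose primary screen at 18.75 µM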
# MITF TRPM1 inh – inhibitors of MITF-dependent TRPM1 promoter reporter, primary screen, cell-based, SK-MEL-5, single point, luciferase; SK-MEL-5 TRPM1 promoter luciferase, 24 h; inhibition, % at 12.5 µM; actives 0.83% (n = 330,000);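 active = mean inhibition across replicates of 60% or more, whatever share of single replicates reaches that level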
# KKLEB tox – cytotoxicity in KKLEB CF airway cells, primary screen, cytotoxicity control for CF NF-kB inhibitor project, cell-based, uHTS, fluorescence assay plates | KKLEB CF airway cells viability, ATPlite luminescence, overnight; hits give low values; cells stimulated with P. aeruginosa culture filtrate | activity change (cytotoxicity), % at 5 µM | actives 0.36% (n = 360,000) | AID 602141, 2011;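 active = corrected activity change at or below -50% at 5 µM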
# ABHD5-PLIN5 inh – ABHD5-PLIN5 interaction inhibitors, primary screen, cell lysate, split luciferase complementation, luminescence. Perilipin-5 (Homo sapiens) + 1-acylglycerol-3-phosphate O-acyltransferase ABHD5 (Homo …. Split G. princeps luciferase complementation, 4 h. inhibition, % at 4 µM. actives 0.78% (n = 360,000);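 active = inhibition above the mean inhibition across every tested compound plus 3 SD, cut at about 22% in these data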;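 note: 0% = DMSO only wells and the 100% control is not disclosed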
# ABHD5-PLIN5 conf – ABHD5-PLIN5 interaction inhibitors, confirmation, biochemical, luminescence; shares compounds with ABHD5-PLIN5 inh; inhibition, % at 4 µM; actives 67% (n = 2,200); in the data active = inhibition above about 23%;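 note: 0% = DMSO vehicle wells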
# HNF4 split-luc – HNF4 dimerization inhibitors, counter-screen for ABHD5-PLIN5 interaction inhibitor project, biochemical, split-luciferase complementation, luminescence; shares compounds with ABHD5-PLIN5 inh; inhibition, % at 4 µM; actives 77% (n = 2,200);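 active = mean inhibition across replicate wells exceeding the computed hit threshold, cut at about 13% in these data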;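 note: light from luciferase halves that rejoin when HNF4 fusion proteins dimerize; 0% = DMSO only wells and the 100% control is not given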
# Target sequence (P41235 whole entry, looked up, the tested form may be a part): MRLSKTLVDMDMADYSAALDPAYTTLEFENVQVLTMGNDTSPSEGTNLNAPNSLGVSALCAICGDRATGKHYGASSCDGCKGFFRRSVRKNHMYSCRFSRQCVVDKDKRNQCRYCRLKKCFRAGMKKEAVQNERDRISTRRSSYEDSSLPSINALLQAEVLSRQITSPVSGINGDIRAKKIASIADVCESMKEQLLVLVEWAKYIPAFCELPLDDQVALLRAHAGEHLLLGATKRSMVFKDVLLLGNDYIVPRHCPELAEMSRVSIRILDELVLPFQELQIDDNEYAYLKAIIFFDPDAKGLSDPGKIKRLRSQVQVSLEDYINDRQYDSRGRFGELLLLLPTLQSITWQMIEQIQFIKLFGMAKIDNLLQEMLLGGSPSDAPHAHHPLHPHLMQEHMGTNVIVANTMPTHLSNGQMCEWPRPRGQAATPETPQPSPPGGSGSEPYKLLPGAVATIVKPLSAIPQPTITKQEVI
# * = called active by the depositor; . = no result given.
SMILES,CF NFkB block,Peg3 prom inh,HIF-2a inh,MITF TRPM1 inh,KKLEB tox,ABHD5-PLIN5 inh,ABHD5-PLIN5 conf,HNF4 split-luc
Cc1ccc(Cl)cc1NC(=O)C[n+]1ccc(Cc2ccc([N+](=O)[O-])cc2)cc1,9,19,6,2,-4,24*,15,-2
Cc1ccc(N/C=C(\C2OC(=O)c3ccccc32)[N+](=O)[O-])c(C)c1 (stereo not given),-25,16,1,-6,3,54*,9,34*
CC(=O)N(C1=C(Cl)C(=O)c2ccccc2C1=O)C1CCCCC1,11,105*,82*,86*,-13,33*,84*,110*
O=C(NCc1cccs1)C1CCN(S(=O)(=O)c2cccc([N+](=O)[O-])c2)CC1,-4,5,11,1,2,-3,.,.
COc1ccc(NC(=O)Cc2c(O)c3ccccc3[nH]c2=O)cc1,-6,4,12,0,-8,-3,.,.
Cn1c(=O)c2ccccc2n2c(=S)[nH]nc12,9,3,6,-4,4,-11,.,.
Cc1ccc(-c2ccc(C3C(C#N)=C(N)Oc4n[nH]c(C)c43)o2)cc1 (stereo not given),-42,-11,-70,5,-9,24*,26*,44*
CC(=O)OCC1=C(C(=O)O)N2C(=O)C(NC(=O)CCn3nc(C)c(Cl)c3C)C2SC1 (stereo not given),6,12,8,-17,12,16,.,.
Cn1cc(C(=O)N/N=C/C(Br)=C\c2ccccc2)ccc1=O,-14,-6,-24,26,-2,26*,7,26*
O=C(N/N=C/c1ccccn1)c1sc2ccccc2c1Cl,-3,-51,-79,19,-4,5,.,.
CC1(C)CC(=O)C2=C(C1)OC1=C(C(=O)CC(C)(C)C1)C2c1cc([N+](=O)[O-])cc([N+](=O)[O-])c1O,-9,12,24,2,12,5,.,.
CCCCOc1ccc(C(=O)Nc2ccc(OCC(=O)N3CCOCC3)cc2)cc1,-10,-158,-163,-44,-22,-1,.,.
CC(=O)OCC1OC(COC(C)=O)(c2ccc(C)cc2)C(OC(C)=O)C1OC(C)=O (stereo not given),7,6,15,-1,-6,4,.,.
CC(C)(C)NC(=O)C(c1ccc(C#N)cc1)n1c(=O)c(-c2ccco2)nc2ccccc21 (stereo not given),.,.,-1,.,.,75*,77*,26*
N#Cc1ccc(/C=C/C(=O)c2ccc3c(c2)OCO3)cc1,-4,15,-37,-7,-7,33*,88*,82*
Cc1cc(C(=O)NNC(=O)CCCCC(=O)NNC(=O)c2cc(C)[nH]n2)n[nH]1,7,-2,24,-3,-12,4,.,.
CN1CCN(S(=O)(=O)c2ccc(Nc3cccc(Cl)c3)c([N+](=O)[O-])c2)CC1,18,12,4,4,21,8,.,.
Cc1ccc(/C=C2/CNC/C(=C/c3ccc(C)cc3)C2=O)cc1,80*,105*,85*,91*,-63*,96*,100*,94*
O=C(/C=C/c1ccccc1Cl)c1ccccc(=O)c1O,-51,71*,9,6,-22,33*,59*,43*
CCOC(=O)Cc1csc(NC(=O)NC2(C(F)(F)F)Oc3ccc(Cl)cc3O2)n1 (stereo not given),-12,24,18,-4,-2,25*,54*,60*
COc1cccc(CC2(CO)CCCN(Cc3ccc(-c4ccco4)cc3)C2)c1 (stereo not given),-12,4,15,4,6,24*,22*,32*
NS(=O)(=O)c1ccc(N=Nc2ccc(O)c3ncccc23)cc1,-11,56*,-1,33,6,24*,29*,20*
COc1ccc(NC(=O)COC(=O)CCc2ccc(S(=O)(=O)N3CCOCC3)cc2)cc1Cl,-2,5,8,-13,4,6,.,.
CCn1nc(C(C)C)cc1C(=O)N1CCCC(CO)(Cc2ccc(F)cc2F)C1 (stereo not given),4,7,12,10,0,0,.,.
CC(C)(C)n1nnnc1CN(Cc1ccco1)Cc1cc2cc3c(cc2[nH]c1=O)OCO3,-1,9,-6,-7,2,42*,24*,34*
SMILES,CF NFkB block,Peg3 prom inh,HIF-2a inh,MITF TRPM1 inh,KKLEB tox,ABHD5-PLIN5 inh,ABHD5-PLIN5 conf,HNF4 split-luc
COc1ccc(C(C)=O)cc1CN1C(=O)NC(CC(C)C)C1=O (stereo not given),19,1,11,-3,-3,2,.,.
Cc1ccc(NN2C(=O)C=C(c3ccccc3)C2=O)cc1,38,85*,34,.,-22,92*,100*,105*
CC1CCC(C(=O)NNC(=O)c2cc(-c3ccco3)[nH]n2)CC1 (stereo not given),-13,11,10,4,3,27*,3,1
CC(=O)c1ccc(N(C(=O)Cc2c[nH]c3ccccc23)C(C(=O)NC2CCCCC2)c2cccs2)cc1 (stereo not given),-8,-45,-76,-9,6,-2,.,.
CCOc1ccc(C2=Nn3c(nnc3-c3ccccn3)SC2)cc1,-9,25,17,1,-2,-1,.,.
CCOc1ccc2cc(/C=C/C(=O)c3ccco3)c(Cl)nc2c1,2,-162,-100,-34,0,25*,71*,56*
CCOC(=O)c1cc(-c2ccccc2)sc1NC(=O)COC(=O)c1ccc(Cl)c(S(N)(=O)=O)c1,24,34,1,13,-45,-8,.,.
CC(C(Sc1ccccc1N)c1ccccc1)[N+](=O)[O-] (stereo not given),4,49,-46,71*,-16,27*,63*,77*
COc1ccc(CNC(=O)C(C)N(Cc2ccccc2OC)C(=O)c2snc(C(N)=O)c2N)cc1 (stereo not given),8,36,6,.,-7,-1,.,.
CC(=O)c1ccc2noc(-c3ccc(C)cc3)c2c1,1,-86,-134,-10,5,29*,14,22*
C=CC(=O)N1C/C(=C/c2ccccc2)C(=O)/C(=C\c2ccccc2)C1,81*,106*,91*,97*,-42,101*,103*,107*
